An excerpt weighted towards active compounds, which were near 6.9% of everything screened.
Vif-A3F inh – inhibitors of Vif-A3F interaction; Potency, µM (highest dose often 46.1 µM), inactives show at the top dose activity, negative = active; HeLa A3F-eYFP + Vif (tagged APOBEC3F with the HIV-1 protein that degrades it), YFP fluorescence increase; hit rate 0.2% among 390,000; AID 602313; further: potency means the concentration at half of the fitted maximal effect; % of control where 0% means no effect; nearly all actives have a fitted effect of over 65% in size
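HeLa cells stably expressing A3F-eYFP plus Vif, plated and incubated overnight at 37 deg C, then exposed to compounds overnight at 37 deg C. Blocked degradation read as raised yellow fluorescence (Ex 488/Em 500-530).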
IL-1B inflam inh – inhibitors of inflammasome signaling (IL-1 beta secretion). THP-1 LPS/ATP IL-1B secretion, AlphaLISA, 16 h; hits give low values. activity change, % at 57.5 µM. hit rate 4.7% among 360,000. AID 743279; in the data active means activity change below about -50%; inconclusive means mostly about -30% to -49%; further: on the % scale 0 is the no-effect control and ±100 the full control effect
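Secreted IL-1B measured by AlphaLISA bead assay after 16 h compound exposure of THP-1 cells; compounds (final up to 57.5 uM) added 1 h before LPS (250 ng/mL) and ATP (1.25 mM) stimulation; lower signal means less secretion.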
MCF10A rereplic – DNA re-replication induction in MCF 10a cells; MCF 10A DNA re-replication, Hoechst nuclear intensity, 48 h; Potency, µM (top dose mostly 46.1 µM), for inactives: at the top dose activity, positive = re-replication, actives largely listed as activators; hit rate 2.9% among 350,000; further: potency means the concentration at half of the fitted maximal effect; % of control where 0% means no effect; nearly all actives have a fitted effect of over 50% in size
Giardia kill – kills Giardia lamblia | hit rate 0.15% among 340,000 | activity change, % at 7.66 µM, hits read low | AID 540267 | Giardia lamblia trophozoite viability; in the data active means activity change below about -80%; inconclusive means between about -30% and that limit;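 further: parasites exposed to compound for two days anaerobically before the ATP read; on the % scale 0 is the no-effect control and ±100 the full control effect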
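Killing of trophozoites was scored by loss of ATP luminescence after a 48 hrs anaerobic exposure to compounds at 37 deg C, using 100 cells per well.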
SW480 rerep – induces DNA re-replication in SW480 colon adenocarcinoma cells | SW480 DNA re-replication, Hoechst DNA content imaging, 48 h | Potency, µM (top dose mostly 46.1 µM), for the others: top-dose re-replication activation, hits mostly activators | hit rate 1.8% among 340,000 | AID 624297; further: potency means the concentration at half of the fitted maximal effect; % of control where 0% means no effect; nearly all actives have a fitted effect of over 55% in size
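Hoechst fluorescence of nuclei (405 nm excitation, 500-530 nm emission) measured by plate-scanning imager after 48 hr compound exposure at 37 C; re-replication scored as increased number of nuclei with elevated intensity.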
Vif-APOBEC3G blk – Vif-A3G binding inhibition | Q9HC16 | hit rate 0.076% among 410,000 | Potency, µM (top dose mostly 46.1 µM), for inactives: top-dose activity, negative = active, most hits filed as inhibitors | HeLa A3G-eYFP + Vif (tagged APOBEC3G with the HIV-1 protein that degrades it), YFP fluorescence, overnight; further: potency means the concentration at half of the fitted maximal effect; on the % scale 0 is the no-effect control and ±100 the full control effect; nearly all actives have a fitted effect of over 60% in size
Target sequence (Q9HC16 whole entry, looked up): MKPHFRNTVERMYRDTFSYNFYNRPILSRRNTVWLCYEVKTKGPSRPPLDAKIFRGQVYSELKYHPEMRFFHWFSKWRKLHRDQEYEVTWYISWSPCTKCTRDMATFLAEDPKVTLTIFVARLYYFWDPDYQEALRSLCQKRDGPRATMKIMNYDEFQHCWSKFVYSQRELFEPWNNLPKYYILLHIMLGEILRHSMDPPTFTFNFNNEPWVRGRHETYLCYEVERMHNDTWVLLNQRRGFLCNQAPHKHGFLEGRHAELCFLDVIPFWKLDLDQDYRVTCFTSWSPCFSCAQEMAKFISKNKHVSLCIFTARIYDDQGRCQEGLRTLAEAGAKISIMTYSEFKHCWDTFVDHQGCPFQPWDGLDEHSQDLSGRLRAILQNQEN
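Read-out is eYFP fluorescence (Ex 488/Em 500-530) from Vif-expressing HeLa A3G-eYFP cells; more signal means A3G escaped Vif-mediated degradation. Cells plated overnight, compound pinned in, incubated overnight at 37 deg C.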
The depositor's hits bear a star; ? = inconclusive; / = no result shown; [ ] = dose if it differs, or a comment. Unless noted, the call rests on the fitted dose curve; in most records, active means well fitted curve in the direction sought with a large enough effect; inconclusive means small, poorly fitted or top-dose-only effect, or another doubt; inactive means no such curve, though single readings can be large; an effect the other way counts as inactive or inconclusive.

SMILES	Vif-A3F inh	IL-1B inflam inh	MCF10A rereplic	Giardia kill	SW480 rerep	Vif-APOBEC3G blk
CC(=O)NS(=O)(=O)c1cccnc1Nc1cccc(Cl)c1C	-7%	0	-2%	11	0.52µM*	7%
CCCCCCc1ccc(-c2ncc(N)cn2)cc1	-2%	0	13µM*	0	7%	-1%
CCc1cnc(Nc2nc(C(N)Cc3ccc(Cl)cc3)cs2)nc1 (configuration not stated)	/	?	/	/	/	1%
ON=C1C2CC=C(c3ccccc3)C1CCC2 (configuration not stated)	-10%	-58*	3%	4	-3%	-7%
Cc1ccc(CCNC(=O)C2CCCN(S(=O)(=O)c3ccc4c(c3)oc(=O)n4C)C2)cc1 (configuration not stated)	-10%	/	/	/	/	-1%
COc1ccc(NS(=O)(=O)c2cc([N+](=O)[O-])ccc2NN=Cc2ccccc2OCC(=O)O)cc1	-8%	14	21µM*	22	?	-12%
CC(C)(C)c1ccc(S(=O)(=O)NNC(=O)C2CCN(Cc3cccc(F)c3)CC2)cc1	-5%	-54*	22%	-13	6%	2%
CN(Cc1nc2ccccc2c(=O)[nH]1)Cc1nc2ccsc2c(=O)[nH]1	?	30	1%	7	21µM*	1%
Cc1nn(-c2ccccc2)c(N2CCCC2)c1/C=N/NC(=S)Nc1ccc(F)cc1	-17%	-12	4%	9	5.8µM*	2%
Cc1ccc2c(=O)cc(C(=O)Nc3sc4c(c3C(N)=O)CCCC4)oc2c1	3%	/	/	/	/	-3%
CCCCc1cc(=O)oc2cc(C)cc(OCC(=O)N3C[C@H]4C[C@@H](C3)c3cccc(=O)n3C4)c12	-8%	-7	?	32	1.8µM*	2%
CC1CCN(C(=O)c2ccc(S(=O)(=O)Cc3ccccc3F)c([N+](=O)[O-])c2)CC1	0%	-117*	?	-18	?	?
COc1cccc2cc(C(=O)NCc3ccc(Cl)cc3)c(=N)oc12	-13%	-91*	15%	20	9%	2%
COc1ccc(-c2csc(NC(=S)NC(=O)c3ccc4ccccc4c3)n2)cc1OC	0%	11	?	32	15µM*	-3%
Cc1cc(=O)[nH]c2nnc(SCC(=O)Nc3ccc(OC(F)(F)F)cc3)n12	3%	/	/	/	/	1%
Cc1cccc(CNC(=O)c2oc3c(c2C)-c2nn(Cc4ccccc4Cl)cc2CC3)c1	1%	/	/	/	/	-2%
CCCCCNc1nc2sc3c(c2c(=O)n1-c1cccc(Cl)c1)CCN(C)C3	-11%	-57*	?	7	1%[9.22 µM]	0%
COc1ccc(Cn2c(C3CC3)nc3ccc(NC(=O)c4cccnc4)cc3c2=O)cc1	-20%	-70*	1%	5	?	-20%
C(=Nc1ccc(N2CCOCC2)cc1)c1c[nH]c2ccccc12	8%	19	7%	-15	1%	-6%
COc1ccc(NC(=O)C2CCCNC2)cc1OCC(C)C (configuration not stated)	-1%	-28	27%	-15	10%	4%
C(=C\c1sc(Nc2ccccc2)n[n+]1-c1ccccc1)/c1ccccc1	-7%	-98*	?	-8	15%	0%
Cc1cc(C)c(OCC(=O)Nc2ccc(NC(=O)c3ccco3)cc2)c([N+](=O)[O-])c1	-2%	16	-9%	-5	-6%	-3%
Nc1nc(NCCc2ccccc2)c2[nH]cnc2n1	/	/	/	16	/	0%
COc1cccc(/C=C(/C(=O)OCC(=O)NC2CCCC(C)C2C)c2ccccc2)c1 (configuration not stated)	-4%	-65*	18µM*	-1	-16%	-5%
Cc1cccc(Cn2c(=O)n(-c3cc(C)cc(C)c3)c(=O)c3oc4ccccc4c32)c1	4%	/	/	/	/	4%
SMILES	Vif-A3F inh	IL-1B inflam inh	MCF10A rereplic	Giardia kill	SW480 rerep	Vif-APOBEC3G blk
CCCCN(Cc1cc2ccccc2[nH]c1=O)S(=O)(=O)c1ccc(C)cc1	4%	-12	-1%	1	6%	-1%
CC1=C(C(=O)N(C)C)CC(CC(=O)NCc2cccc3ccccc23)C(=O)N1CCC1=CCCCC1 (configuration not stated)	-4%	-19	/	/	/	-3%
COc1cc(C(=O)Nc2ccc(Oc3ncnc4sc(-c5ccccc5)cc34)cc2)cc(OC)c1OC	6%	5	8%	-7	16%	-5%
Cc1ccc(CS(=O)(=O)c2ncc(Cl)c(C(=O)Nc3nnc(C(C)C)s3)n2)cc1	11%	-101*	?	-2	6%	?
OC[C@@H]1[C@@H](c2ccccc2)C(c2ccccc2)=NN1c1ccccc1	-15%	7	?	-5	?	-9%
Cc1[nH]ncc1-c1nc2ccccc2[nH]1	3%	-5	-4%	25	1%	1%
CCOC(=O)c1cc([N+](=O)[O-])cc([N+](=O)[O-])c1Sc1ncnc2nc[nH]c12	10%	-100*	?	-9	12µM*	-17%
CC1(C)[N+]([O-])=C2C(=[N+]([O-])C1(C)C)c1ccccc1/C2=N\O	-2%	-6	-1%	-98*	-1%	-1%
COc1ccc(S(=O)(=O)N2CCOCC2)cc1NC(=O)COc1cccnc1[N+](=O)[O-]	3%	?	0.58µM*	?	-9%	0%
CC1CCN(S(=O)(=O)c2cc(C(=O)NCc3ccc(F)cc3)n(C)c2)CC1	1%	/	/	/	/	2%
CN(C)CC(=O)c1c(N)n(Cc2ccccc2)c(=O)n(C)c1=O	8%	3	19%	-14	-2%	-1%
CCOc1ccc(-c2csc(Cn3c(CN4CCN(C)CC4)nc4ccccc4c3=O)n2)cc1	-17%	-75*	?	5	?	-1%
CC(=O)OCON[N+]([O-])=NC(C)C	/	/	/	?	/	1%
O=C(C1CC1)N1CCc2cc(Br)cc(S(=O)(=O)N3CCN(c4cccc(C(F)(F)F)c4)CC3)c21	-10%	/	/	/	/	3%
Cc1onc(-c2ccccc2Cl)c1C(=O)N1CCN(c2ccccc2)CC1	-8%	-13	-18%	18	19%	?
COc1cc(NC(=O)CSc2ncc(S(=O)(=O)c3ccc(Br)cc3)c(=O)[nH]2)cc(OC)c1	-1%	/	/	/	/	-1%
Nn1cnnc1N/N=C/c1cc(Br)cc(Br)c1O	8%	-67*	?	4	?	2%
COc1ccc(CN2CCN(CCCCOc3ccc(Cl)cc3)CC2)c(OC)c1OC	-20%	-61*	25%	-9	4%	-2%
COc1ccc(OC)c(CNc2ncnc3c2nc2n3CCCC2)c1	1%	/	/	/	/	-7%
CCOc1ccc(NS(=O)(=O)c2cc(NC(=O)C3CC3)ccc2C)cc1Br	10%	-71*	?	1	-6%	-8%
